Inconclusive results are not listed. Calls of active or inactive are those of the source. Unless noted, calls come from the whole dose curve; as a rule, active = well fitted curve in the direction sought with a large enough effect in the repeat runs; inconclusive = weak or mixed curves; inactive = no such curve, though single readings can be large; an effect the other way counts as inactive or inconclusive.
How the values were obtained:
[1] = A CellTox Green Cytotoxicity Assay to monitor cytotoxicity in HEK293 cells - 32 hour (AID 1224881); note: nearly all actives have a fitted effect of over 40% in size
How it was run: (§1)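 Nonlytic real-time cytotoxicity: HEK293 + CellTox Green reagent plated, 5 h preincubation, pintool compound addition (23 nL in DMSO), 37 C for 40 h, fluorescence measured at successive time points.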

[2] = A CellTox Green Cytotoxicity Assay to monitor cytotoxicity in HepG2 cells - 32 hour (AID 1224883); note: nearly all actives have a fitted effect of over 50% in size
How it was run: (§2)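 Read-out is fluorescence of a cyanine dye excluded from live cells that stains DNA of dead HepG2 cells, with signal proportional to cytotoxicity. Plates were read at 0, 8, 16, 24, 32 and 40 h after compound addition.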

[3] = A CellTox Green Cytotoxicity Assay to monitor cytotoxicity in HEK293 cells - 8 hour (AID 1224884); note: nearly all actives have a fitted effect of over 35% in size
How it was run: as §1

[4] = qHTS RealTime-Glo MT Cell Viability Assay in HepG2 cells - 16 hour (AID 1224885); note: nearly all actives have a fitted effect of over 50% in size
How it was run: (§3)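 Viability was tracked continuously by NanoLuc luminescence from prosubstrate reduced by living HepG2 cells, at successive time points over 40 h of compound exposure. Cells with reagent were preincubated 5 h at 37 °C before compound addition.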

[5] = qHTS RealTime-Glo MT Cell Viability Assay in HEK293 cells - 24 hour (AID 1224886); note: top concentration of the series differs between compounds; nearly all actives have a fitted effect of over 50% in size
How it was run: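 Viability tracked continuously by luminescence as live cells reduce a prosubstrate for NanoLuc; HEK293 cells preincubated 5 h, compound-treated at 37 C, and read at 0, 8, 16, 24, 32 and 40 h.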

[6] = A CellTox Green Cytotoxicity Assay to monitor cytotoxicity in HEK293 cells - 16 hour (AID 1224888); note: nearly all actives have a fitted effect of over 35% in size
How it was run: as §1

[7] = qHTS RealTime-Glo MT Cell Viability Assay in HepG2 cells - 0 hour (AID 1224889); note: nearly all actives have a fitted effect of over 50% in size
How it was run: as §3

[8] = A CellTox Green Cytotoxicity Assay to monitor cytotoxicity in HepG2 cells - 8 hour (AID 1224890); note: nearly all actives have a fitted effect of over 45% in size
How it was run: as §2

[9] = qHTS assay to identify small molecule antagonists of the estrogen receptor alpha (ER-alpha) signaling pathway using the BG1 cell line in the presence of 0.1 nM 17-beta-estradiol - cell viability counter screen (AID 1259241); note: nearly all actives have a fitted effect of over 40% in size
How it was run: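 Live-cell protease activity (CellTiter-Fluor fluorescence, 30 min) was read in the same wells after VM7Luc4E2 cells had been exposed to compounds with 0.1 nM 17beta-estradiol for 22 hr at 37C.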

[10] = qHTS assay to identify small molecule antagonists of the androgen receptor (AR) signaling pathway using the MDA cell line in the presence of 0.5 nM R1881 - cell viability counter screen (AID 1259242); note: nearly all actives have a fitted effect of over 45% in size
How it was run: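 Counter screen for cytotoxicity run in the same wells as the AR antagonist reporter screen: MDA-kb2 cells were treated 16 hr with test compounds and 0.5 nM R1881, then live-cell protease activity was measured by fluorescence.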

[11] = molecular target: Androgen receptor (Homo sapiens) (UniProt P10275); experiment: qHTS assay to identify small molecule antagonists of the androgen receptor (AR) signaling pathway using the MDA cell line in the presence of 0.5 nM R1881 (AID 1259243); note: nearly all actives have a fitted effect of over 50% in size
Chain of Androgen receptor (Homo sapiens) (P10275 whole entry, looked up): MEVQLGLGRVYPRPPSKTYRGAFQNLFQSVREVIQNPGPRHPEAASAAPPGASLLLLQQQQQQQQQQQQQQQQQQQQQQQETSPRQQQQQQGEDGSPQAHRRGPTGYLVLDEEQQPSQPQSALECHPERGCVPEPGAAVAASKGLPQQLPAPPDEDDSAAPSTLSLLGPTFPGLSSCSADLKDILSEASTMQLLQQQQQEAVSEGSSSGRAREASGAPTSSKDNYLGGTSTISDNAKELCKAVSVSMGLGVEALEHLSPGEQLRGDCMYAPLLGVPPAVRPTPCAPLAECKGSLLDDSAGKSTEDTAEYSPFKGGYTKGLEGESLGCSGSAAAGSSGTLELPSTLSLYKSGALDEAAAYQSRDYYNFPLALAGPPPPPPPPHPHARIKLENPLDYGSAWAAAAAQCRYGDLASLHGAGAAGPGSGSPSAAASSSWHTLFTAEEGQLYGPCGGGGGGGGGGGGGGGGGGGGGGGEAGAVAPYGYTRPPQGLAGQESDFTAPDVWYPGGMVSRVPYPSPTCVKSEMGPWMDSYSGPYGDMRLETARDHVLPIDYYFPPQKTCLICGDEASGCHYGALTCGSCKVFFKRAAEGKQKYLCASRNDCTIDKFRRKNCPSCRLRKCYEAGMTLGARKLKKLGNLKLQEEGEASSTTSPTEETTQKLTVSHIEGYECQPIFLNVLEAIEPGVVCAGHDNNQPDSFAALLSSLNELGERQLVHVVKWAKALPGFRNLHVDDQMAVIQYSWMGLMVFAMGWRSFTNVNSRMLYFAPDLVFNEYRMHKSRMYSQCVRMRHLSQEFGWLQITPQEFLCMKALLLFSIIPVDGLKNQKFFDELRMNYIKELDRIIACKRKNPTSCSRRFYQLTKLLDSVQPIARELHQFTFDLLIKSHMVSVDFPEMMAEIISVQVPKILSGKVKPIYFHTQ
How it was run: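 Luciferase luminescence is the read-out: compounds are tested for suppressing 0.5 nM R1881-driven MMTV reporter activity in MDA-kb2 cells after 16 hr at 37C.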

[12] = molecular target: Estrogen receptor (Homo sapiens) (UniProt P03372); experiment: qHTS assay to identify small molecule antagonists of the estrogen receptor alpha (ER-alpha) signaling pathway using the BG1 cell line in the presence of 0.1 nM 17-beta-estradiol (AID 1259244); note: nearly all actives have a fitted effect of over 50% in size
Chain of Estrogen receptor (Homo sapiens) (P03372 whole entry, looked up): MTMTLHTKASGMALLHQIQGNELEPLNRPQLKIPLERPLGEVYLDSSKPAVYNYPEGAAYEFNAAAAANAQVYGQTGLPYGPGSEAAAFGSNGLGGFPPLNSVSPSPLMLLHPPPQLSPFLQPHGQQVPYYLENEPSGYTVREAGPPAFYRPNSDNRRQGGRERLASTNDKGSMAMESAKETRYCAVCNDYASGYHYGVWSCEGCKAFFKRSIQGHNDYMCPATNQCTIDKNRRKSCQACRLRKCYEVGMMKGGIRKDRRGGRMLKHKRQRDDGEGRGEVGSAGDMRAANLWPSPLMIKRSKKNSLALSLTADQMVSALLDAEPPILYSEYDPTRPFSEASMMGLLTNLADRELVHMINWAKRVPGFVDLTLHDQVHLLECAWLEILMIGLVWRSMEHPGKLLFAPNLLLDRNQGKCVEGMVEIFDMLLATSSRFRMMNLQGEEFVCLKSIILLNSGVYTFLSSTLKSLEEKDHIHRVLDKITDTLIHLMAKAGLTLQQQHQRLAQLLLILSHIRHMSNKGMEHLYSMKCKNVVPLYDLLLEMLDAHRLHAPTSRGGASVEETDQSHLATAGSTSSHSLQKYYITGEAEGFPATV
How it was run: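 Cells: VM7Luc4E2, endogenous ER-alpha, 4x ERE-luc stable. Pre-culture 5 d, phenol red-free, charcoal-stripped FBS. Plated 24 h, compound + E2 0.1 nM final, 22 h 37C/5% CO2. Readout ONE-Glo luminescence.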

[13] = qHTS assay to identify small molecule phospholipidosis (PLD) inducers (AID 1259344; active = well fitted curve in the direction sought with a large enough effect; an effect the other way counts as inactive or inconclusive)
How it was run: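 Fluorescent phospholipid staining (LipidTOX Red) measured by automated microscopy in fixed HepG2 cells after 24 h treatment; nuclei counterstained with Hoechst 33342; amiodarone as reference inducer.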

[14] = qHTS assay to identify small molecule HDAC inhibitors - cell viability counter screen (AID 1259365)
How it was run: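 HCT-116 (wild type), 1,500 cells/well, overnight 37C/5% CO2; compound in DMSO 2hr; CellTiter-Glo 30min RT; luminescence read.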

[15] = qHTS assay to identify small molecule agonists of the sonic hedgehog signaling (Shh) pathway - cell viability counter screen (AID 1259366); note: nearly all actives have a fitted effect of over 50% in size
How it was run: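 CellTiter-Fluor fluorescence read-out, 1 hr at 37C, added after 23hr compound exposure. Cells: 3T3 Gli1-Luc, an NIH/3T3 clone with stably integrated Gli1-Luc reporter, plated 4hr before compound.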

[16] = qHTS assay to identify small molecule antagonists of the sonic hedgehog signaling (Shh) pathway - cell viability counter screen (AID 1259367); note: nearly all actives have a fitted effect of over 55% in size
How it was run: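 Using CellTiter-Fluor, viability of Gli1-Luc reporter 3T3 cells is read by fluorescence in the wells used for the Shh luciferase assay. Treatment lasts 23 hr with conditioned medium, then reagent 1 hr at 37C.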

[17] = qHTS assay to identify small molecule agonists of the sonic hedgehog signaling (Shh) pathway (AID 1259368; calls by dose curve;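 note: NIH/3T3-derived 3T3Gli1-Luc cells carrying a stable Gli1-driven firefly luciferase reporter; series mostly up to about 92 µM; nearly all actives have a fitted effect of over 15% in size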)
How it was run: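 3T3Gli1-Luc (NIH/3T3 clone, stable Gli1-Luc); 4 hr pre-incubation, then cpd in DMSO 24 hr, 37 C/5% CO2; luciferase reagent 30 min RT; luminescence.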

[18] = qHTS RealTime-Glo MT Cell Viability Assay in HEK293 cells - 8 hour (AID 1224887)
How it was run: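 Cells were seeded together with NanoLuc luciferase and a prosubstrate that viable cells reduce to a luciferase substrate. After a 5 h incubation at 37 C/5% CO2, compounds were added and luminescence was measured repeatedly during 40 h of treatment.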

[19] = qHTS assay to identify small molecule HDAC inhibitors (AID 1259364); note: top concentration of the series differs between compounds; nearly all actives have a fitted effect of over 45% in size
How it was run: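 Luminescence from a cell-permeant luminogenic class I/II HDAC substrate reports endogenous deacetylase activity in intact HCT-116 cells treated with compounds for 2 h.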

[20] = A CellTox Green Cytotoxicity Assay to monitor cytotoxicity in HepG2 cells - 0 hour (AID 1224882); note: nearly all actives have a fitted effect of over 35% in size
How it was run: as §2
% is set by controls: 0 for no effect and ±100 for the full control effect.

CN(C)C(=O)Oc1cc(OC(=O)N(C)C)cc(C(O)CNC(C)(C)C)c1 (stereo not given)
inactive: Potency [1] | Potency [2] | Potency [3] | Potency [4] | Potency [5] | Potency [6] | outcome [7] | Potency [8] | outcome [9] | Potency [10] | Potency [11] | Potency [12] | Potency [13] | outcome [14] | Potency [15] | Potency [16] | outcome [17]

NC(=O)CS(=O)C(c1ccccc1)c1ccccc1 (stereo not given)
inactive: Potency [1] | Potency [2] | Potency [5] | Potency [18] | Potency [6] | outcome [7] | Potency [8] | outcome [9] | Potency [10] | Potency [12] | Potency [13] | Potency [19] | outcome [14] | Potency [15] | Potency [16] | outcome [17]

C=CC(=O)OCCN(C)C
inactive: Potency [1] | Potency [2] | Potency [3] | Potency [4] | Potency [5] | Potency [18] | Potency [6] | outcome [7] | Potency [8] | outcome [9] | Potency [10] | outcome [14] | Potency [15] | Potency [16] | outcome [17]

CCOC(=O)NC(C)(C)Cc1ccc(Cl)cc1
inactive: outcome [20] | Potency [2] | Potency [3] | Potency [5] | Potency [18] | Potency [6] | outcome [7] | Potency [8] | outcome [9] | Potency [10] | Potency [12] | PLD induction [13] 18.3% [at 1.53 µM] | outcome [14] | Potency [15] | Potency [16] | outcome [17]

CCN[C@H](C)Cc1cccc(C(F)(F)F)c1
inactive: Potency [1] | Potency [2] | Potency [4] | Potency [5] | Potency [18] | Potency [6] | outcome [7] | Potency [8] | outcome [9] | Potency [10] | Potency [12] | Potency [19] | outcome [14] | Potency [15] | Potency [16] | outcome [17]

C=C(Cl)CSC(=S)N(CC)CC
inactive: Potency [1] | Potency [2] | Potency [3] | Potency [4] | Potency [5] | Potency [6] | outcome [7] | Potency [8] | Potency [10] | Potency [19] | outcome [14] | Potency [15] | Potency [16] | outcome [17]

CC(C)c1ccc(O)cc1
inactive: Potency [1] | Potency [2] | Potency [3] | Potency [4] | Potency [5] | Potency [18] | outcome [7] | Potency [8] | outcome [9] | Potency [10] | outcome [14] | Potency [15] | Potency [16]

CCOP(=S)(OCC)SCCl
inactive: outcome [20] | Potency [2] | Potency [3] | Potency [4] | Potency [5] | Potency [18] | outcome [7] | Potency [8] | outcome [9] | Potency [10] | Potency [11] | Potency [12] | Potency [19] | outcome [14] | Potency [15] | Potency [16] | outcome [17]

CC(=O)OCC1=C(C(=O)O)N2C(=O)[C@@H](N)[C@H]2SC1
inactive: cytotoxicity increase [1] -3.48% [at 15.8 µM] | cytotoxicity increase [2] 0.0293% [at 15.8 µM] | cytotoxicity increase [3] -3.34% [at 15.8 µM] | activity change, negative = cytotoxic [4] 0.0339% [at 15.8 µM] | activity change, negative = cytotoxicity [5] 11.4% [at 15.8 µM] | activity change, negative = cytotoxicity [18] -14.1% [at 15.8 µM] | activity change, negative = cytotoxicity [7] -5.45% [at 15.8 µM] | cytotoxicity increase [8] 1.96% [at 15.8 µM] | activity change, negative = cytotoxicity [9] 4.49% [at 19 µM] | viability change, negative = cytotoxic [10] 4.78% [at 19 µM] | Potency [13] | activity change, negative = inhibition [19] -0.068% [at 19 µM] | activity change, negative = cytotoxicity [14] 0.172% [at 19 µM] | viability change, negative = cytotoxic [15] 1.92% [at 19 µM] | viability change, negative = cytotoxic [16] 0.909% [at 19 µM] | activity change [17] 0.594% [at 18.9 µM]

Source: PubChem BioAssay (Tox21)
